The whole screen tested about 400,000 compounds, of which about 13,000 (3.2%) were called active. Roughly 18% stayed inconclusive and do not appear here. Calls follow the shape of the dose curve; as a rule, active = well fitted cell-killing curve with a large enough effect; inconclusive = small, poorly fitted or top-dose-only effect, or effect the other way; inactive = flat fitted curve, though single readings scatter. The full list was thinned out, with actives kept by preference.
Assay: qHTS assay for MDR1-selective chemotherapeutics: Primary screen using the drug-selected MDR subline cells KB-V1; also: nearly all actives have a fitted effect of over 60% in size
Conditions: KB-V1 MDR cells viability, CellTiter-Glo, 72 h; series mostly up to 46.1 µM; activity change, negative = cytotoxicity: at the top concentration
In short: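 Luminescent ATP read-out (CellTiter-Glo, 10 min) measures survival of drug-selected KB-V1 MDR cells after 72 h, 37 degrees C compound exposure. Medium: phenol-red-free DMEM, 10% FBS. Values from fitted concentration-response curves.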
% is scaled to controls: 0 for no effect and ±100 for the full control effect; potency is read from the fitted curve at half-maximal effect.

Compound | activity change, negative = cytotoxicity | Potency
COc1cc(NC(=O)CCn2nc(C)cc2C)cc(OC)c1OC | 4.5% (inactive) | –
CCOC(=O)c1ccc(NC(=O)c2c(NCc3cccc(OC)c3)sc3c2CCC3)cc1 | -12.7% (inactive) | –
O=C(COC(=O)c1ccccc1Br)Nc1nnc(-c2ccccc2)o1 | -26.5% (inactive) | –
C=Cc1ccc(C(=O)N2CCCC(CCC(=O)N3CCN(c4ccccn4)CC3)C2)cc1 (stereo unspecified) | 2.91% (inactive) | –
COc1ccc(OC)c(NC(=O)C2(C)CCN2C(=O)Cc2ccccc2)c1 (stereo unspecified) | 2.49% (inactive) | –
COc1ccccc1N1CCN(C(=O)c2cc(=O)c3cc(C)cc(C)c3o2)CC1 | – | 0.206 µM (active)
O=C(NCc1cccnc1)c1ccc2nc([C@@H]3O[C@H](CO)[C@H](O)[C@H](O)[C@H]3O)[nH]c2c1 | -1.88% (inactive) | –
Oc1ccc(Br)cc1C1C=C(c2ccc3c(c2)OCO3)NC(c2ccc(Cl)cc2)N1 (stereo unspecified) | 11.4% (inactive) | –
O=C(NCc1ccc2c(c1)OCO2)c1sccc1Br | -18.2% (inactive) | –
c1ccc(CCc2nc(-c3ccncc3)no2)cc1 | 3.7% (inactive) | –
O=C(CNC(=O)c1ccccc1)Oc1ccc([N+](=O)[O-])cc1 | 18.4% (inactive) | –
OC(c1ccc(F)cc1)c1ncc(-c2cccc(C(F)(F)F)c2)[nH]1 (stereo unspecified) | 6.78% (inactive) | –
O=C(NCc1ccc(F)cc1)c1cc(C2CCCCN2C(=O)c2cccs2)on1 (stereo unspecified) | -6.97% (inactive) | –
COc1cc2nc(NCC(C)c3ccccc3)n3nc(-c4ccccc4)nc3c2cc1OC (stereo unspecified) | -3.41% (inactive) | –
CCNC(=O)C1CCCN(C(=O)c2ccc(OC)cc2OC)CC1 (stereo unspecified) | 2.93% (inactive) | –
CCOc1ccccc1NC(=O)Cn1nnc(C(=O)Nc2ccc(C)c(C)c2)c1N | 13% (inactive) | –
O[C@H]1CN(Cc2cccs2)[C@@H](c2ccc(Cl)cc2)C[C@@H]1n1cc(C2CC2)nn1 | -10.1% (inactive) | –
Cc1ccc2nc(-c3cccnc3)c(NC3CCCC3)n2c1 | – | 2.59 µM (active)
COc1ccccc1CNc1nccn(-c2ccc(F)cc2)c1=O | 5.14% (inactive) | –
CC1(C(=O)Nc2cccc3c2CCCC3)CCN1C(=O)CCc1ccc(Cl)cc1Cl (stereo unspecified) | -8.74% (inactive) | –
Cc1ccccc1NC(=O)C1CCN(C(=O)NC2CCCCC2)CC1 | -21.8% (inactive) | –
O=C(NCCc1ccccc1)c1ccc2c(c1)N(Cc1ccccc1)CCS2 | -0.57% (inactive) | –
CN(c1ccccc1)S(=O)(=O)c1cc(C(=O)Nc2nc3ccccc3[nH]2)ccc1Cl | – | 3.66 µM (active)
CCC1(C)CC(=O)c2c(ccc3oc(C(=O)Nc4ccc(C(C)=O)cc4)c(C)c23)O1 (stereo unspecified) | -20.1% (inactive) | –
CC1Cc2ccccc2N1C(=O)CSc1nnc(C2CC2)n1C (stereo unspecified) | -27% (inactive) | –
CCN(CCN(C)C)C(=O)c1ccc2nc(C)c(N(C)C(=O)CCc3ccccc3)n2c1 | 4.85% (inactive) | –

Compound | activity change, negative = cytotoxicity | Potency
COc1ccc(Cn2c(=O)oc3ccccc32)cc1 | 1.97% (inactive) | –
CC1(C(=O)NCc2ccc3c(c2)OCO3)CCN1CCc1ccccc1 (stereo unspecified) | -10.2% (inactive) | –
COC(=O)c1ccc2nc(-c3ccc(Cl)cc3)c(Cc3cccc(F)c3)n2c1 | 13.5% (inactive) | –
Cc1ccc(S(=O)(=O)N2C[C@]3(O)C[C@@H]4C(=O)N(c5ccccc5)C(=O)[C@@H]4C[C@]3(OC(=O)NC3CC3)C2)cc1 | 75.5% (inactive) | –
CCCCc1ccc(S(=O)(=O)NC(=O)C2(C)CCN2C(=O)c2c(C)noc2C)cc1 (stereo unspecified) | -17.6% (inactive) | –
CCc1nnc2c3ccccc3nc(N3CCN(c4ccc(C)cc4C)CC3)n12 | 11% (inactive) | –
Cc1cc2cc3c(N)[nH]nc3nc2cc1C | – | 7.31 µM (active)
CC1(C(=O)Nc2ccccc2Br)CCN1C(=O)CC1CC1 (stereo unspecified) | 4.78% (inactive) | –
Cc1cc2cc(CN(Cc3cccs3)Cc3nnnn3CC3CCCO3)c(=O)[nH]c2cc1C (stereo unspecified) | -10.7% (inactive) | –
CN(C)CCCN(C(=O)c1ccc(S(=O)(=O)N2CCCCCC2)cc1)c1nc2cc3c(cc2s1)OCCO3 | -18.9% (inactive) | –
CCn1c(SCC(=O)Nc2nccs2)nnc1-c1ccco1 | -3.3% (inactive) | –
COc1cc(C(C)=O)ccc1OC(C)C(=O)Nc1ccc(S(=O)(=O)N2CCCC2)cc1 (stereo unspecified) | 0% (inactive) | –
C[C@H]1CN([C@@H](C)CO)C(=O)CCCn2cc(nn2)CO[C@@H]1CN(C)S(=O)(=O)c1ccccc1C#N | -13.8% (inactive) | –
COc1cc(OC)cc(C(=O)N[C@H](C(=O)Nc2nc3ccccc3[nH]2)C(C)C)c1 | – | 14.6 µM (active)
CCCCCCNC(=O)O[C@H]1CN(C(=O)OC(C)C)N(C(=O)OC(C)C)[C@@H]2CN(S(=O)(=O)c3ccc(C)cc3)C[C@]12O | -29.2% (inactive) | –
CN(C)c1nc(N)nc(CSc2ccccn2)n1 | -15% (inactive) | –
O=C1c2ccccc2C(=O)c2c1cccc2N1CCN(C/C=C/c2ccccc2)CC1 | -4.28% (inactive) | –
Cc1ccccc1CNC(=O)CSc1nnc(C)c2c(C)n(-c3ccccc3)nc12 | -1.14% (inactive) | –
Cc1nn(CC(=O)NCCc2ccccc2)c(=O)c2c1sc1ccccc12 | -11.2% (inactive) | –
O=C(c1cc(C2CCCCN2S(=O)(=O)c2ccccc2)on1)N1CCOCC1 (stereo unspecified) | 4.3% (inactive) | –
CC(NC(=O)c1cccc2ccccc12)c1ccc2c(c1)CCCC2 (stereo unspecified) | – | 20.6 µM (active)
CCc1ccc2ncc(C(=O)c3ccccc3)c(N3CCOCC3)c2c1 | -2.87% (inactive) | –
Cc1cccc(NC(=O)c2ccc(OCC(=O)NCc3ccccc3)cc2)c1C | – | 14.6 µM (active)
Cc1nnc(SCC(=O)N2CCN(c3ccccc3)CC2)n1-c1ccccc1 | -5.39% (inactive) | –
N#Cc1ccc(C(=O)Nc2nc(-c3cccs3)c(C(=O)C(F)(F)F)s2)cc1 | – | 13 µM (active)
COC(=O)C1=CN(c2c(C)cc(C)cc2C)C(N)=C(C#N)C1c1cccc(F)c1 (stereo unspecified) | -19.9% (inactive) | –

Compound | activity change, negative = cytotoxicity | Potency
Cc1cccc(Cn2c(CN3CCC(C(=O)NCc4ccccc4Cl)CC3)cc3ccccc32)c1 | 4.63% (inactive) | –
CCOC(=O)c1cnn2c(SC)ncnc12 | 6.59% (inactive) | –
CC1=C(C(=O)N2CCOCC2)CC(CC(=O)NCCCN(C)C)C(=O)N1Cc1ccc(C(C)(C)C)cc1 (stereo unspecified) | 8.92% (inactive) | –
O=S(=O)(c1cccs1)N1CCN(Cc2ccccc2)CC1 | – | 16.4 µM (active)
CC1(C(=O)O)CCCN(C(=O)/C=C/c2ccccc2)C1 (stereo unspecified) | 3.16% (inactive) | –
Cc1ccc(C(C(=O)NC2CCCCC2)N(C(=O)c2csnn2)C2CC2)o1 (stereo unspecified) | -1.13% (inactive) | –
COc1ccc(C(=O)Nc2nc(-c3ccc(S(=O)(=O)N4CCOCC4)cc3)cs2)cc1 | – | 16.4 µM (active)
CC(C)Oc1ccc(CN2CCC2(C)C(=O)NCc2ccc(C(F)(F)F)cc2)cc1 (stereo unspecified) | -8.92% (inactive) | –
Cc1ccc(C(O)c2ncc(-c3ccccc3F)[nH]2)cc1F (stereo unspecified) | 3.69% (inactive) | –
Cc1nn(Cc2ccc(Cl)cc2)c(Cl)c1/C=N/NC(=O)CNc1ccccc1F | – | 3.26 µM (active)
COc1ccc(OC)c(C(=O)c2coc3ccc(O)c(CN4CCOCC4)c23)c1 | – | 7.31 µM (active)
Cc1cccc(C)c1NC(=O)C(c1cccc(F)c1)N1CCN(C)CC1 (stereo unspecified) | -8.73% (inactive) | –
O=C(NCc1cccs1)C1CCN(S(=O)(=O)c2ccc3c(c2)OCCO3)CC1 | 10.7% (inactive) | –
CCN(CC)C(=O)CSc1nnc(CNc2ccc(F)cc2)n1Cc1ccco1 | -7.12% (inactive) | –
CCOC(=O)c1csc(NC(=O)c2ccc(S(=O)(=O)N3CCCC3)cc2)n1 | 14.3% (inactive) | –
COc1ccc(-n2nnc(-c3nsc(NC(=O)c4ccc(C)c(C)c4)n3)c2C)cc1Cl | 0.0477% (inactive) | –
CC(NCC(=O)Nc1ccccc1C(=O)NC1CC1)c1ccccc1Cl (stereo unspecified) | – | 18.4 µM (active)
COCCCNc1ccn2nc(-c3ccc(CC(C)C)cc3)cc2n1 | -15% (inactive) | –
c1ccc(C2c3[nH]c4ccccc4c3CCN2Cc2cccn2-c2cccnc2)nc1 (stereo unspecified) | -0.759% (inactive) | –
O=C(NCc1nnnn1-c1ccc(Cl)cc1)c1ccc([N+](=O)[O-])o1 | -15.6% (inactive) | –
CCOC(=O)C1CCN(c2ncnc3c2oc2ccc(Br)cc23)CC1 | – | 20.6 µM (active)
N#Cc1ccc(Oc2ccc(C(F)(F)F)cc2NC(=O)c2ccc(F)cc2)cc1 | 14.9% (inactive) | –
CCc1cccc(NC(=O)c2cnc(N3CCOCC3)c3ccccc23)c1 | -2.64% (inactive) | –
c1c2c(cc3sc(N4CCCCC4)nc13)OCCO2 | – | 20.6 µM (active)
O=C(CC(O)(C(F)(F)F)C(F)(F)F)Nc1ccc(Cl)c(Cl)c1 | – | 3.26 µM (active)
CCc1ccc2c(c1)NC(=O)C2(C)Cc1ccc(OC(F)(F)F)cc1 (stereo unspecified) | -4.96% (inactive) | –

Compound | activity change, negative = cytotoxicity | Potency
O=C(C(=O)N1CCC(c2ccccc2)CC1)c1ccccc1 | -16.7% (inactive) | –
O=C(CN1CCCCC1)Nc1ccccc1C(=O)NC1CC1 | -13.3% (inactive) | –
CN1CCN(S(=O)(=O)c2ccc(NC(=O)c3ccco3)cc2)CC1 | 12.3% (inactive) | –
COc1ccc(NC(=O)c2ccc3nc(CCc4ccccc4)oc3c2)c(OC)c1 | 8.05% (inactive) | –
CN(C)CCCN(C(=O)c1ccc(S(=O)(=O)N2CCCCCC2)cc1)c1nc2ccc(Br)cc2s1 | – | 23.1 µM (active)
Cc1sc2nc(-c3ccccc3F)oc(=O)c2c1C | 23.8% (inactive) | –
Cc1nnc(NC(=O)C(c2ccccc2)c2ccccc2)s1 | -26.8% (inactive) | –
CN(c1ccccc1)S(=O)(=O)c1ccc(Cl)c(C(=O)OCC(=O)NCc2ccco2)c1 | 2.26% (inactive) | –
Cc1ccc(S(=O)(=O)N2CCN(c3ncnc4ccccc34)CC2)cc1 | 0% (inactive) | –
CCSc1ccccc1C(=O)NCc1ccc(OC)cc1 | – | 20.6 µM (active)
COc1ccc(C/C(C)=N/NC(=O)c2cc(C)oc2C)cc1 | -7.09% (inactive) | –
O=C1CCCc2c1[nH]c1ccc(Br)cc21 | – | 0.517 µM (active)
O=C(OC/C=C/CSc1nnc(-c2cccc3ccccc23)o1)c1ccc(F)cc1 | -4.97% (inactive) | –
C[C@H](NC(=O)CC[C@H]1O[C@@H](n2ccc(=O)[nH]c2=O)[C@H](O)[C@@H]1O)c1cccc2ccccc12 | 14.5% (inactive) | –
O=C(Nc1ncccc1O)c1ccc(S(=O)(=O)N2CCCC2)cc1 | -28.8% (inactive) | –
COc1ccc(CCNC(=O)CCCCn2c(=O)c3ccccc3n(Cc3ccccc3C)c2=O)cc1OC | -3.1% (inactive) | –
C[C@H](CO)N1C[C@H](C)[C@@H](CN(C)C(=O)c2cnccn2)Oc2ncc(Br)cc2C1=O | 7.15% (inactive) | –
Cc1cc(Br)cn2c(Cc3cccc(F)c3)c(-c3cccc(Br)c3)nc12 | 12.7% (inactive) | –
COc1cc2nnn(-c3ccncc3)c2cc1OC | -1.5% (inactive) | –
O=C1CCc2cc(S(=O)(=O)Nc3cccc(Oc4ccccc4)c3)ccc2N1 | 0% (inactive) | –
O=C(Nc1cccc2ccccc12)c1[nH]c(-c2ccccc2)c2c1C(=O)N(C1CC1)C2=O | 0.496% (inactive) | –
C[C@@H]1CN([C@@H](C)CO)C(=O)CCCn2cc(nn2)CO[C@H]1CN(C)S(=O)(=O)c1ccc(-n2cccn2)cc1 | 9.14% (inactive) | –
O=[N+]([O-])c1ccc(/C=C/c2ccc3cccnc3c2)cc1 | -13.4% (inactive) | –

Reference: PubChem BioAssay AID1347076 (National Center for Advancing Translational Sciences (NCATS), 2019)
